Drawing on PubChem BioAssay (NCI), this text covers growth for 14 compounds.

The panel holds about 83,000 compounds, 20% with a hit somewhere; the sample as a whole holds those more often.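 A percent growth of 40 corresponds to 60% growth inhibition; 0 means no net growth; -100 means all cells died. Active threshold: below 10.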 A number with no mark means an inactive call. The source made the active and inactive calls.

Test systems include SR leukemia; RPMI-8226 leukemia; OVCAR-8 ovarian; OVCAR-5 ovarian; OVCAR-4 ovarian; SK-OV-3 ovarian; IGROV1 ovarian; OVCAR-3 ovarian; HS 578T breast; NCI/ADR-RES ovarian.
Common to all, as to assay: NCI-60 one-dose screen, 48 h (100 = growth as untreated, 0 = no growth, -100 = all killed)
Holding throughout (conditions): 10 µM unless noted

In the case of `COC(=O)c1cc(=O)nc(N/N=C/c2ccco2)s1`, the growth in the experiment on SR leukemia is 87%; with RPMI-8226 leukemia, 96%; in the experiment on OVCAR-8 ovarian it was 107%; in the experiment with OVCAR-5 ovarian, 108%; with OVCAR-4 ovarian it was 96.7%; in the experiment on SK-OV-3 ovarian it was 117%. For the same compound, the growth is 93.4% in the experiment on IGROV1 ovarian, 106% in the experiment with OVCAR-3 ovarian, 106% in the experiment with HS 578T breast and 104% in the experiment on NCI/ADR-RES ovarian.

As for `c1coc(CNc2ccnc(Nc3ccc(OCCN4CCCCC4)cc3)n2)c1`, the growth with SR leukemia is 61.5%; in the experiment on RPMI-8226 leukemia it was 71.1%; in the experiment with OVCAR-8 ovarian, -5.87% (active); in the experiment on OVCAR-5 ovarian, 97%; with OVCAR-4 ovarian it was 87.6%; in the experiment on SK-OV-3 ovarian, 103%. Further, the growth in the experiment with IGROV1 ovarian was 98.1%; with OVCAR-3 ovarian it was 90.1%; with HS 578T breast, 80.9%; in the experiment with NCI/ADR-RES ovarian, 104%.

In the case of `O=C(Nc1ccncc1)C(=O)c1cn(S(=O)(=O)c2ccccc2F)c2ccccc12`, the growth in the experiment on SR leukemia is 16.4%; in the experiment with RPMI-8226 leukemia, 9.83% (active); in the experiment with OVCAR-8 ovarian it was 35.2%; in the experiment with OVCAR-5 ovarian it was 69.3%; with OVCAR-4 ovarian it was 57.1%; with SK-OV-3 ovarian, 87.5%. The growth is 52% in the experiment with IGROV1 ovarian, -27.1% (active) in the experiment with OVCAR-3 ovarian, 12.1% with HS 578T breast and -17.7% (active) in the experiment with NCI/ADR-RES ovarian.

For the compound `COC(=O)c1cccc2c1N(C)c1c(cccc1C(=O)OC)CC2`, the growth is 114% with SR leukemia; 90.5% with RPMI-8226 leukemia; 113% in the experiment with OVCAR-8 ovarian; 98.7% with OVCAR-5 ovarian; 112% in the experiment on OVCAR-4 ovarian; 110% in the experiment on SK-OV-3 ovarian. The growth was 108% with IGROV1 ovarian, 102% in the experiment on OVCAR-3 ovarian, 89.7% with HS 578T breast and 95.6% with NCI/ADR-RES ovarian.

For the compound `CCCCCCCCCCCCCCCCCCNC(=O)[C@H]1CSC(c2ccc(OC)cc2O)N1` (stereo not given in full), the growth with SR leukemia is 9.44% (active); with RPMI-8226 leukemia, 73.4%; with OVCAR-8 ovarian, 12%; in the experiment with OVCAR-5 ovarian, 56%; with OVCAR-4 ovarian, 84.6%; in the experiment with SK-OV-3 ovarian it was 96.4%. The growth is 60.1% with IGROV1 ovarian, 80.3% in the experiment on OVCAR-3 ovarian, 55% with HS 578T breast and 70.8% in the experiment with NCI/ADR-RES ovarian.

In the case of `COc1ccc(CCNC2=CC(=O)CCC2)cc1OC`, the growth in the experiment with SR leukemia is 85.9%; in the experiment on RPMI-8226 leukemia, 107%; in the experiment on OVCAR-8 ovarian it was 106%; with OVCAR-5 ovarian, 105%; with OVCAR-4 ovarian, 115%; in the experiment with SK-OV-3 ovarian, 105%. Further, the growth is 113% with IGROV1 ovarian, 105% in the experiment with OVCAR-3 ovarian, 94.6% in the experiment on HS 578T breast and 102% in the experiment on NCI/ADR-RES ovarian.

For the compound `CCNc1nc(S(=O)(=O)CC)nc2ccccc12`, the growth is 84.5% with SR leukemia; 87.5% in the experiment with RPMI-8226 leukemia; 99.8% in the experiment on OVCAR-8 ovarian; 104% in the experiment on OVCAR-5 ovarian; 99.7% with OVCAR-4 ovarian; 96.6% in the experiment on SK-OV-3 ovarian. The growth was 104% in the experiment on IGROV1 ovarian, 98% in the experiment with OVCAR-3 ovarian, 93.6% with HS 578T breast and 111% in the experiment with NCI/ADR-RES ovarian.

Take `CCC(=O)Oc1ccc(/C(=C(/C)Cc2cccc(OC)c2)c2ccc(OCCN(C)C)cc2)cc1`: the growth was -0.896% (active) in the experiment on SR leukemia; 70.7% with RPMI-8226 leukemia; 102% with OVCAR-8 ovarian; 99.1% with OVCAR-5 ovarian; 87.3% in the experiment on OVCAR-4 ovarian; 114% with SK-OV-3 ovarian. Besides, the growth was 95.4% in the experiment on IGROV1 ovarian, 92% with OVCAR-3 ovarian, 93.5% in the experiment on HS 578T breast and 100% in the experiment with NCI/ADR-RES ovarian.

Regarding `N#C/C(=C1C=C/C(=N/O)C(Cl)=C/1)c1ccc(Cl)cc1`, the growth is 78.5% in the experiment on SR leukemia; 20.7% in the experiment with RPMI-8226 leukemia; 66.3% in the experiment with OVCAR-8 ovarian; 129% in the experiment with OVCAR-5 ovarian; 88.9% with OVCAR-4 ovarian; 121% in the experiment on SK-OV-3 ovarian. The growth was 45.4% in the experiment with IGROV1 ovarian, 31.7% in the experiment with OVCAR-3 ovarian, 87.7% in the experiment on HS 578T breast and 63.1% in the experiment with NCI/ADR-RES ovarian.

On to `O=S(=O)(CC(O)(c1ccccc1)c1ccccc1)CC(O)(c1ccccc1)c1ccccc1`, for which the growth with SR leukemia was 118%; in the experiment with RPMI-8226 leukemia it was 94.7%; in the experiment with OVCAR-8 ovarian, 75.8%; in the experiment with OVCAR-5 ovarian it was 94.9%; with OVCAR-4 ovarian, 80.9%; with SK-OV-3 ovarian it was 77%. Besides, the growth in the experiment with IGROV1 ovarian is 66.5%; in the experiment with OVCAR-3 ovarian, 77.1%; in the experiment on HS 578T breast, 65.3%; in the experiment on NCI/ADR-RES ovarian, 86.1%.

As to `CCN(CC)c1ccc(CNc2ccnc3ccccc23)cc1`, the growth was 9.72% (active) with SR leukemia; 25.2% with RPMI-8226 leukemia; 47.4% in the experiment on OVCAR-8 ovarian; 81.7% in the experiment with OVCAR-5 ovarian; 17.1% in the experiment with OVCAR-4 ovarian; 61.4% in the experiment with SK-OV-3 ovarian. In addition, the growth is 78.2% in the experiment with IGROV1 ovarian, 52.5% in the experiment with OVCAR-3 ovarian, 90.1% in the experiment on HS 578T breast and 40% with NCI/ADR-RES ovarian.

In the case of `Oc1ccccc1/C=N/NC(=S)NC1CC2C=CC1C2` (stereo not given), the growth in the experiment with SR leukemia is 30.1%; in the experiment on RPMI-8226 leukemia, 63.5%; with OVCAR-8 ovarian, 84.3%; with OVCAR-5 ovarian, 109%; in the experiment with OVCAR-4 ovarian, 78.1%; in the experiment with SK-OV-3 ovarian, 95.7%. The growth is 62.2% in the experiment on IGROV1 ovarian, 67.4% in the experiment on OVCAR-3 ovarian, 98.2% with HS 578T breast and 0.723% (active) in the experiment on NCI/ADR-RES ovarian.

For `Brc1cccc(-c2cc(-c3ccc4c(c3)OCCCO4)[nH]n2)c1`, the growth with SR leukemia is 41.7% [25 µM]; with RPMI-8226 leukemia it was 57.2% [25 µM]; in the experiment with OVCAR-8 ovarian, 69.3% [25 µM]; with OVCAR-5 ovarian, 63% [25 µM]; in the experiment on OVCAR-4 ovarian, 68.1% [25 µM]; with SK-OV-3 ovarian, 53.1% [25 µM]. The growth in the experiment with IGROV1 ovarian is 46.8% [25 µM]; in the experiment with OVCAR-3 ovarian it was 48.7% [25 µM]; in the experiment on HS 578T breast it was 71.1% [25 µM]; in the experiment with NCI/ADR-RES ovarian it was 22.1% [25 µM].

Regarding `O=C1C(Cl)=C(Nc2ccccn2)C(=O)c2ccccc21`, the growth with SR leukemia is 81.4%; with RPMI-8226 leukemia it was 56.5%; in the experiment with OVCAR-8 ovarian, 29.5%; in the experiment on OVCAR-5 ovarian, 115%; in the experiment on OVCAR-4 ovarian, 30.2%; in the experiment on SK-OV-3 ovarian, 108%. Also, the growth in the experiment with IGROV1 ovarian was 34.4%; in the experiment on OVCAR-3 ovarian, 26.9%; in the experiment on HS 578T breast it was -9.73% (active); in the experiment with NCI/ADR-RES ovarian, 34.9%.
